PNC inhibitor: perinucleolar compartment assembly inhibition; actives 3.1% (n = 140,000); PC3M PTB-GFP, PNC prevalence imaging, 16 h; stronger effect = lower value; activity change (PNC), negative = inhibition, % at 10 µM;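 active = readout at or below -70, meaning at least 70% loss of cells showing the perinucleolar compartment, a nuclear body marking cancer cells; inconclusive = readout between -30 and a set limit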
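PC3M cells stably expressing PTB-GFP, 750–1000 cells/well, treated 16 h at 37 °C with compound (23 nl of library stock), in duplicate. After paraformaldehyde fixation and Hoechst stain, imaged at 20x; PNC prevalence scored by image analysis.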
HPGD block: blocks human HPGD enzyme activity; Potency, µM, hits mostly inhibitors; P15428; purified HPGD, NADH fluorescence kinetic, PGE2 substrate; AID 894; actives 4.3% (n = 150,000)
Target sequence (P15428 whole entry, looked up): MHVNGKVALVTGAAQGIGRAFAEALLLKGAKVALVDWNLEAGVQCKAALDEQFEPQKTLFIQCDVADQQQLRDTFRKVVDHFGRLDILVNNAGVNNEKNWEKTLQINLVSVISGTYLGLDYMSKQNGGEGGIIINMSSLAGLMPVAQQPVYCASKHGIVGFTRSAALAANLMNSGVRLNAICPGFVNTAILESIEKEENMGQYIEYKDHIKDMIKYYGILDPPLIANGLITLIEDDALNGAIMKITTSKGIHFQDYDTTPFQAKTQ
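NADH formation kinetics: reaction with 30 uM PGE2 and 1 mM NAD+ (final), 20 nM enzyme, Tris-HCl pH 8 with Tween 20, after 15 min compound preincubation at room temperature. Fluorescence change, last versus first of five reads.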
ALDH1A1 block: inhibitors of human aldehyde dehydrogenase 1A1; P00352; Purified ALDH1A1, NADH fluorescence, propionaldehyde substrate; Potency, µM (highest dose often 75.3 µM), most hits filed as inhibitors; actives 7.3% (n = 220,000); AID 1030
A number is an active result. This is a sample that favours compounds with a hit; in the whole collection about 11% have one here. Unless noted, calls follow the shape of the dose curve; as a rule, active = well fitted inhibition curve with a large enough effect (not every such curve was filed as active); inconclusive = small, poorly fitted or top-dose-only effect, or another doubt; inactive = no such curve, though single readings can be large or run the other way.

What do the screens show for `O=C(NC1(C(F)(F)F)NC(=O)N(C2CCCCC2)C1=O)c1cccs1` (stereo unspecified)?
PNC inhibitor: inactive; HPGD block: inactive; ALDH1A1 block: inactive

What do the screens show for `O=S(=O)(c1cc(Cl)ccc1Cl)N1CCCCC1`?
PNC inhibitor: inconclusive; HPGD block: inactive; ALDH1A1 block: inactive

How did O=C(c1ccccc1)c1ccc(N2CCOCC2)c(F)c1 do in these assays?
PNC inhibitor: inconclusive; HPGD block: 25µM; ALDH1A1 block: inactive

What do the screens show for `CN(C)/C=N/c1sc2c(c1C#N)CCCCC2`?
PNC inhibitor: inactive; HPGD block: inactive; ALDH1A1 block: 3.98µM

How did O=C(/C=C/c1ccc2c(c1)OCO2)NCCCN1CCOCC1 do in these assays?
PNC inhibitor: inactive; HPGD block: inconclusive; ALDH1A1 block: inconclusive

What do the screens show for `Cc1ccc(N2CCCCn3c2nc2c3c(=O)n(CC(=O)O)c(=O)n2C)cc1`?
PNC inhibitor: inactive; ALDH1A1 block: inactive

Results for COc1ccc(OCC(=O)Nc2ccc(N3CCOCC3)cc2)cc1 ?
PNC inhibitor: inactive; HPGD block: inactive; ALDH1A1 block: inactive

Results for COc1ccc(Br)cc1CNC(=O)Nc1cccs1 ?
PNC inhibitor: inconclusive; HPGD block: inactive; ALDH1A1 block: inconclusive

Results for Cc1ccc(C(=O)Nc2ccc(Oc3cccc(C(F)(F)F)c3)nc2)cc1 ?
ALDH1A1 block: inactive

How did CCN(CC)C(=O)c1sc(NC(=O)c2cccc([N+](=O)[O-])c2)c(C#N)c1C do in these assays?
PNC inhibitor: inactive; HPGD block: 7.1µM; ALDH1A1 block: inactive

How did CCCCc1ccc(NC(=O)OC)cc1 do in these assays?
PNC inhibitor: inactive; HPGD block: inactive; ALDH1A1 block: inactive

What do the screens show for `O=C(CCc1ccccc1)N1CCN(CCO)CC1`?
PNC inhibitor: -89.1; HPGD block: inactive; ALDH1A1 block: inactive

What do the screens show for `Cc1cc(C)nc(N2CCC(C(=O)NCc3ccccc3F)CC2)n1`?
ALDH1A1 block: inactive

How did COc1ccc(C2C(C(C)=O)=C(O)C(=O)N2C)c(OC)c1 (stereo unspecified) do in these assays?
PNC inhibitor: -127.2; HPGD block: inactive; ALDH1A1 block: inactive

What do the screens show for `C=C1C(=O)[C@@]23[C@H](O)C[C@@H]4C(C)(C)CC[C@H](O)[C@@]4(C)[C@@H]2CC[C@@H]1[C@H]3O`?
PNC inhibitor: inactive; HPGD block: inactive; ALDH1A1 block: inactive

How did CCOC(=O)c1c(C)c(C(=O)N2CCCCCC2)c(C)n1CC do in these assays?
PNC inhibitor: inactive; HPGD block: 13µM; ALDH1A1 block: inactive

How did O=S(=O)(NC1CCCCC1)c1ccc(Br)cc1 do in these assays?
PNC inhibitor: inactive; HPGD block: inactive; ALDH1A1 block: inactive

What do the screens show for `CCN(CC)S(=O)(=O)c1ccc(F)c(C(=O)NCCCN2CCOCC2)c1`?
PNC inhibitor: -116.6; HPGD block: inactive; ALDH1A1 block: inactive

Results for N#Cc1c(/N=C/N2CCOCC2)sc2c1CCCCC2 ?
PNC inhibitor: inconclusive; HPGD block: inactive; ALDH1A1 block: 14.1µM

How did CCOC(=O)c1cnc2ccc(OCC)cc2c1N1CCN(C)CC1 do in these assays?
PNC inhibitor: inactive; ALDH1A1 block: inconclusive

How did NS(=O)(=O)c1cccc(NC(=O)COC(=O)CCCc2c[nH]c3ccccc23)c1 do in these assays?
ALDH1A1 block: inactive

Results for O=C(CN1CCCC1)Nc1ccc(-c2nc3cc(NC(=O)CN4CCCC4)ccc3o2)cc1 ?
PNC inhibitor: inactive; HPGD block: inconclusive; ALDH1A1 block: inconclusive

How did O=C(CN1CCN(C(=O)c2cccc(F)c2)CC1)NC1CCCCC1 do in these assays?
PNC inhibitor: inactive; HPGD block: inactive; ALDH1A1 block: inconclusive

Results for COc1ccc(N2CCN(C(=O)CCNS(=O)(=O)c3ccc(Br)s3)CC2)cc1 ?
PNC inhibitor: inactive; HPGD block: inactive; ALDH1A1 block: inconclusive

How did N#C/C(=C\c1ccc(OCc2ccc(C(=O)O)cc2)cc1)C(=O)N1CCOCC1 do in these assays?
PNC inhibitor: inconclusive; HPGD block: 14µM; ALDH1A1 block: inactive

What do the screens show for `O=C(CCN1CCOCC1)c1ccc(Cl)cc1`?
ALDH1A1 block: 0.0891µM

How did Cc1ccccc1OCc1nc(-c2ccc(NC(=O)c3ccco3)cc2)no1 do in these assays?
PNC inhibitor: -100.0; HPGD block: inconclusive; ALDH1A1 block: inactive

How did Cc1ccc(S(=O)(=O)NCCCCCC(=O)Nc2ccccc2C)cc1 do in these assays?
PNC inhibitor: inactive; HPGD block: inactive; ALDH1A1 block: 4µM

Results for CC(=O)CCc1ccc(Oc2nc(-c3cccnc3)nc3ccccc23)cc1 ?
ALDH1A1 block: inactive

Results for Cc1ccc(CNC(=O)CN(Cc2ccccc2)S(C)(=O)=O)cc1 ?
PNC inhibitor: inactive; HPGD block: inactive; ALDH1A1 block: inactive

Results for CC1=NN(c2ccc(Cl)c(C(=O)O)c2)C(=O)C1 ?
PNC inhibitor: inactive; HPGD block: inactive; ALDH1A1 block: inactive

How did CCOc1ccc(N(CC)S(=O)(=O)c2ccc3c(c2)n(C)c(=O)c(=O)n3C)cc1 do in these assays?
PNC inhibitor: inactive; HPGD block: inactive; ALDH1A1 block: inactive

What do the screens show for `Cc1ccc(C)c(NS(=O)(=O)c2ccc3[nH]c(=O)oc3c2)c1`?
ALDH1A1 block: inactive

What do the screens show for `COC(=O)c1cc(CSc2nnc(NC3CCCCC3)s2)oc1C`?
PNC inhibitor: inconclusive; HPGD block: inactive; ALDH1A1 block: inconclusive

How did O=C(Nc1nc2ccc3ccccc3c2s1)c1ccc(N2CCCCC2)c([N+](=O)[O-])c1 do in these assays?
PNC inhibitor: inconclusive; HPGD block: inactive; ALDH1A1 block: inactive

Results for CCOC(=O)C(C)Sc1ncc(-c2ccc(Cl)cc2)cn1 (stereo unspecified) ?
PNC inhibitor: inactive; HPGD block: inactive; ALDH1A1 block: inconclusive

How did CN(C)c1ccc(/C=C(\C#N)C(=O)NCc2ccco2)cc1 do in these assays?
PNC inhibitor: inactive; HPGD block: inactive; ALDH1A1 block: inconclusive

How did O=C(CSc1nccn1Cc1ccccc1)NCc1ccccc1 do in these assays?
PNC inhibitor: inconclusive; HPGD block: inactive; ALDH1A1 block: inactive

What do the screens show for `COc1ccc(C(=O)O/N=C(/C)c2cccs2)cc1`?
PNC inhibitor: inactive; HPGD block: inactive; ALDH1A1 block: inactive

How did CC1CCCCC1NC(=O)CSc1nnc(-c2ccccc2)n1N (stereo unspecified) do in these assays?
PNC inhibitor: -122; ALDH1A1 block: inconclusive

What do the screens show for `CCOC(=O)C(C(=O)OCC)C(C[N+](=O)[O-])c1ccccc1` (stereo unspecified)?
ALDH1A1 block: inactive

Results for O=C(CCSc1ccc(Cl)cc1)c1cccs1 ?
PNC inhibitor: inconclusive; HPGD block: 20µM; ALDH1A1 block: 0.35µM

What do the screens show for `COc1ccccc1NC(=O)C1=C(C)NC(=O)NC1c1cc(C)cs1` (stereo unspecified)?
PNC inhibitor: inactive; HPGD block: inactive; ALDH1A1 block: inactive

What do the screens show for `CCOc1ccccc1OCC(=O)N/N=C(\C)Cc1ccc(OC)cc1`?
PNC inhibitor: inactive; HPGD block: inactive; ALDH1A1 block: inactive

What do the screens show for `N/C(=N\OC(=O)CCCCCN1C(=O)c2ccccc2C1=O)c1ccccc1`?
PNC inhibitor: inconclusive; HPGD block: 12.6µM; ALDH1A1 block: inconclusive

Bioassay records (PubChem)
